# Screens as filed in PubChem BioAssay.
# A549 tox – A549 cytotoxicity, counter-screen for Nrf2 inhibitors | A549 ARE-Fluc cells, CellTiter-Fluor viability, 18-24 h | Potency, µM (titrated, usually from 46 µM), inactives show at the top dose activity change, negative = cytotoxicity, hits mostly inhibitors | actives 0.16% (n = 390,000); further: on the % scale 0 is the no-effect control and ±100 the full control effect
#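 A549 ARE_Fluc cells in 5% FBS OPTI-MEM were exposed to compounds in concentration-response for 18-24 h at 37 deg C. Viability was read by CellTiter-Fluor fluorescence (Ex 405/Em 525) after 30 min, before the luciferase read.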
# Nrf2 activator – activates Nrf2 signaling; actives 0.31% (n = 410,000); AREc32 ARE-luciferase reporter (MCF7-derived line), luminescence, 24 h; Potency, µM (doses to about 46.1 µM), without a hit: top-dose activation, hits mostly activators; further: % of control where 0% means no effect; nearly all actives have a fitted effect of over 65% in size
#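 Luminescent ARE reporter assay in AREc32_Fluc cells: overnight plating at 37 deg C, 24 hr compound incubation, Steady-Glo added, 30 min RT before reading.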
# ELG1 repair inh – blocks ELG1-dependent DNA repair in HEK293T cells | actives 2.3% (n = 330,000) | Potency, µM (series often up to 46.1 µM), inactives show at the top dose activity change, negative = inhibition, actives largely listed as inhibitors | HEK293T ELG1-luciferase reporter, luminescence, 16 h; DNA damage induced by 5-fluorouridine | AID 504467; further: on the % scale 0 is the no-effect control and ±100 the full control effect; nearly all actives have a fitted effect of over 55% in size
#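 DMSO vehicle served as the neutral condition. Each well held 2,000 cells given 5-fluorouridine plus compound; after 16 hr at 37 °C/5% CO2, ONE-Glo was added and luciferase measured 30 min later.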
# Nrf2 inh – inhibitors of Nrf2 signaling; A549 ARE-Fluc reporter, luciferase luminescence, 18-24 h; Potency, µM (series often up to 46 µM), for inactives: at the top dose activity change, negative = inhibition, actives largely listed as inhibitors; actives 2.1% (n = 360,000); AID 504444; further: on the % scale 0 is the no-effect control and ±100 the full control effect; nearly all actives have a fitted effect of over 60% in size
#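 Reporter: ARE-Fluc in A549. Exposure: 18-24 h, 37 °C, 5% CO2, 5% FBS OPTI-MEM. Readouts: fluorescent cytotoxicity (CellTiter-Fluor), then luminescent Nrf2 signal after BugLite.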
# The depositor's hits bear a star; ? = inconclusive; . = no result given; [ ] = dose if it differs, or a comment. Shown are actives, neighbours in structure and some others; about 3.7% of the full set was active somewhere. The call rests on the fitted dose curve; in most records, active means well fitted curve in the direction sought with a large enough effect; inconclusive means small, poorly fitted or top-dose-only effect, or another doubt; inactive means no such curve, though single readings can be large; an effect the other way counts as inactive or inconclusive. Potency means the concentration at half of the fitted maximal effect.
SMILES,A549 tox,Nrf2 activator,ELG1 repair inh,Nrf2 inh
CC(C)(C)C1CCc2c(sc(NC(=O)CSc3ncn[nH]3)c2C#N)C1 (stereo not drawn),?,-1%,?,?
COCCC(=O)N1CCC(Oc2ccc(C(=O)N3CCCC(CCCO)C3)cc2)CC1 (stereo not drawn),0%,0%,-19%,4%
CC(=O)c1ccc(N2CCN(C(=O)CCCn3c(=S)[nH]c4cc5c(cc4c3=O)OCO5)CC2)cc1,-17%,0%,18µM*,?
Cc1ccc(NC(=O)c2ncc(Cl)c(Cl)c2Cl)cc1C,0%,6%,?,?
N#Cc1c(Cl)cccc1Oc1ccc([S+](=O)([O-])N2CCN([S+](=O)([O-])c3c(F)cccc3F)CC2)cc1,1%,.,.,4%
CCCC(C)NC(=O)COc1ccc(S(=O)(=O)c2ccc(OCC(=O)NC(C)CCC)cc2)cc1 (stereo not drawn),1%,0%,?,-2%
Cn1c(=O)c2c(nc(Sc3ncccn3)n2Cc2ccccc2Cl)n(C)c1=O,-10%,0%,?,?
Cc1ccc(/C=N/Nc2nnc(Cl)c3ccccc23)cc1,7%,?,?,?
COc1ccc(CNC(=O)Cn2nc(C)c3c(C)n(-c4ccc(C)cc4)nc3c2=O)cc1OC,-11%,-1%,21µM*,23µM*
Cc1oc(-c2ccc(Cl)cc2)nc1CN1CCCC(C(=O)N2CCOCC2)C1 (stereo not drawn),0%,4%,4%,?
O=C(/C=C/Nc1ccc(F)cc1)c1cccs1,-9%,6.3µM*,.,?
COc1ccc2cc3cc(C(=O)Nc4cc(OC)c(OC)c(OC)c4)oc3nc2c1,-11%,-1%,16µM*,?
CC1(C)CC[C@]2(C(=O)n3ccnc3)CC[C@]3(C)[C@H](C(=O)C=C4[C@@]5(C)C=C(C#N)C(=O)C(C)(C)[C@@H]5CC[C@]43C)[C@@H]2C1,6.5µM*,1.1µM*,.,5.8µM*
CCOC(=O)C(=O)Nc1nc(-c2ccc3c(c2)CCN3C(=O)C2CC2)c(C)s1,1%,0%,?,9%
COc1ccc(-c2csc(NC(C)=O)n2)cc1OC,-3%,3%,?,11%
Cc1c(CN(C)C(=O)CSc2nc(-c3ccco3)cc(C(F)(F)F)n2)cnn1C,-18%,0%,?,16µM*
CCOC(=O)c1ccc(NC(=O)CCc2nc(-c3ccccc3Cl)no2)cc1,-19%,0%,-5%,16µM*
O=C1CCC2=C1C(c1ccccc1Cl)N=C(Nc1nc3ccccc3o1)N2 (stereo not drawn),2%,.,.,18%
Cc1[nH]n(-c2ccccc2)c(=O)c1N=Nc1c(O)cc(S(=O)(=O)N(C)C)c2ccccc12,?,-1%,4.1µM*,?
O=C(Nc1nccs1)c1cccc(NC(=O)c2ccco2)c1,2%,4%,23µM*,-11%
COc1ccccc1C(=O)N(Cc1nc(-c2ccc(Cl)cc2)no1)C(C)C,-11%,0%,?,21µM*
Cc1nccc(-c2cccc(N/N=C(\C#N)C(=O)c3ccccc3)c2)n1,-17%,0%,15µM*,?
O=C1CCCN1CCCNC(=S)Nc1ccccc1,7%,-1%,21%,2%
O=C(O)c1cc(S(=O)(=O)N2CCN(C(c3ccccc3)c3ccccc3)CC2)ccc1Cl,1%,0%,-4%,13%
Cc1sc(NC(=O)c2ccccc2F)c(CN2CCCCC2C)c1C (stereo not drawn),-2%,13µM*,?,?
SMILES,A549 tox,Nrf2 activator,ELG1 repair inh,Nrf2 inh
CCOc1ccc(NC(=O)CN(C)C(=O)c2ccccc2OCc2c(C)noc2C)cc1OCC,-1%,0%,0%,-7%
C=CCN(c1ccccc1OC)S(=O)(=O)c1cccc(C(=O)NC2=NCCS2)c1,-8%,0%,23µM*,?
Cc1ccc(NC(=O)Cc2ccccc2)cc1S(=O)(=O)N1CCOCC1,-3%,-1%,?,-4%
Cc1ccc2oc(C(Cl)(Cl)Cl)cc(=O)c2c1,?,22µM*,-8%,1%
Oc1ccc(C[C@H]2CN([C@@H](Cc3ccccc3)CN3CCCC3CN3C(=S)NC[C@@H]3Cc3ccccc3)C(=S)N2CC2CCCCC2)cc1 (stereo partly drawn),.,-1%,.,.
O=C(Nc1ccccc1F)c1ccc(Cn2nc(N3CCN(c4ccccc4)CC3)ccc2=O)o1,-20%,-1%,.,21µM*
O=C(c1ccc(=O)[nH]n1)N1CCN(S(=O)(=O)c2ccc3ccccc3c2)CC1,0%,2%,16µM*,-19%
CC1=NN(c2nc3ccccc3[nH]2)C(=O)/C1=C/N(C)C,-3%,0%,22%,18µM*
CC(=O)c1c(C)[nH]c(C(=O)CSc2nc3ccccc3n2C)c1C,-3%,2%,?,15µM*
Cc1ccc(C2=NS(=O)(=O)N(C)C(C(=O)NCc3ccccc3)=C2)cc1,-3%,0%,6%,6%
Cc1ccc(S(=O)(=O)CCC(=O)N(CCCN2CCOCC2)c2nc3ccccc3s2)cc1,13%,13µM*,1%,?
O=C(Nc1ccc2nc(N3CCOCC3)sc2c1)c1ccccc1,-1%,3%,-2%,24%
CCCOc1ccc(N2C(=O)CC(N(Cc3ccc(OC)cc3)C(=S)Nc3ccccc3)C2=O)cc1 (stereo not drawn),?,0%,?,-16%
CC(=O)c1ccc(N2CCN(C(=O)/C=C/c3ccc(S(=O)(=O)NCc4ccco4)cc3)CC2)cc1,-9%,3%,7.3µM*,?
CCCCCOc1ccc(C(=O)CCC(=O)NNC(=O)c2ccncc2)cc1,-4%,0%,?,-7%
COc1ccc(-c2nnc(NC(=O)c3ccccc3[N+](=O)[O-])s2)c(OC)c1,-4%,1%,24%,17%
COc1ccc(/C=N\NC(=O)COc2ccc(C(C)(C)C)cc2)cc1Cn1nc(C)cc1C,15µM*,14%,0%,.
COc1cccc(CNc2nc3c(-c4ccccc4)nnn3c3ccccc23)c1,6%,0%,.,?
Cc1ccccc1NC(=S)NCCSc1ccc(Cl)cc1,-21%,-1%,-18%,23µM*
O=C(CCCCCn1c(=O)[nH]c2ccccc2c1=O)N1CCN(Cc2ccc3c(c2)OCO3)CC1,0%,0%,18µM*,?
CCOC(=O)Cn1c(=O)oc2cc(S(=O)(=O)N3CCN(c4cccc(C)c4C)CC3)ccc21,-3%,0%,.,-1%
c1ccc(-c2nc(-c3ccccn3)no2)cc1,-15%,?,?,?
CCc1ccc(NC(=O)CCn2c(=O)c3cccn3c3ccccc32)cc1,-5%,0%,-20%,?
C=CCn1c(-c2ccc(S(=O)(=O)N3CCOCC3)cc2)csc1=Nc1ccccc1,-12%,4%,0%,?
CC(CCc1ccccc1)NC(=O)COC(=O)c1ccccc1O (stereo not drawn),-3%,5%,-5%,-5%
COc1ccc(C)cc1NC(=O)Cn1cc(S(=O)(=O)Cc2ccccc2Cl)c2ccccc21,-7%,5%,.,-2%
O=C(CC12CC3CC(CC(C3)C1)C2)NC1CC1,-8%,0%,.,3%
CCn1cc(C(=O)N2CCCC2)c(=O)c2cc(S(=O)(=O)N3CCC(C)CC3)ccc21,-3%,0%,25%,-6%
Cc1occc1C(=O)O/N=C(\N)c1ccc(Cl)cc1,3%,6.3µM*,?,?
